Experimental data reported in PubChem BioAssay.
Calls of active or inactive are those of the source.

Experiments:
[1] = small molecules captured by biotinylated probe aFSTL3 – biochemical, small-molecule microarray, fluorescence 635/667, stem cell growth factor project, primary screen (AID 1064); settings: higher = more signal;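 also: measures binding of the biotinylated anti-FSTL3 antibody to printed compounds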
[2] = binders from COS7 lysate, DM2A8 probe, primary screen, torsin A project, cell lysate, small-molecule microarray, fluorescence 635/667 (AID 1065); settings: higher = more signal, COS7 lysate expressing mutant human TOR1A
[3] = small molecules captured by biotinylated probe aFGF2 – biochemical, small-molecule microarray, fluorescence 635/667, stem cell growth factor project, primary screen (AID 1067); settings: higher = more signal;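 also: measures binding of biotinylated aFGF2 protein to printed compounds on slides; z-score merges feature fluorescence and signal-to-noise across triplicate slides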
[4] = small molecules captured by biotinylated probe aFGF10 – biochemical, small-molecule microarray, fluorescence 635/667, stem cell growth factor project, primary screen (AID 1071); settings: higher = more signal;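 also: score merges 667 nm spot intensity and signal to noise from triplicate slides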
[5] = molecular target: Neurogenic locus notch homolog protein 2 (Homo sapiens) (UniProt Q04721); test: small molecules binding Notch2 protein – biochemical, small-molecule microarray, 635 nm fluorescence, stem cell growth factors, primary screen (AID 1073); settings: higher = more signal
[6] = molecular target: Pro-neuregulin-1, membrane-bound isoform (Homo sapiens) (UniProt Q02297); test: small molecules binding neuregulin-1 protein – biochemical, small-molecule microarray, fluorescence 635/667, psychiatric disease protein project, primary screen (AID 1075); settings: NRG1 binding, 635 nm fluorescence, higher = more signal;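 also: score combines 667 nm spot fluorescence with signal to noise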
Sequence of Pro-neuregulin-1, membrane-bound isoform (Homo sapiens) (Q02297 whole entry, looked up, the tested form may be a part, canonical isoform): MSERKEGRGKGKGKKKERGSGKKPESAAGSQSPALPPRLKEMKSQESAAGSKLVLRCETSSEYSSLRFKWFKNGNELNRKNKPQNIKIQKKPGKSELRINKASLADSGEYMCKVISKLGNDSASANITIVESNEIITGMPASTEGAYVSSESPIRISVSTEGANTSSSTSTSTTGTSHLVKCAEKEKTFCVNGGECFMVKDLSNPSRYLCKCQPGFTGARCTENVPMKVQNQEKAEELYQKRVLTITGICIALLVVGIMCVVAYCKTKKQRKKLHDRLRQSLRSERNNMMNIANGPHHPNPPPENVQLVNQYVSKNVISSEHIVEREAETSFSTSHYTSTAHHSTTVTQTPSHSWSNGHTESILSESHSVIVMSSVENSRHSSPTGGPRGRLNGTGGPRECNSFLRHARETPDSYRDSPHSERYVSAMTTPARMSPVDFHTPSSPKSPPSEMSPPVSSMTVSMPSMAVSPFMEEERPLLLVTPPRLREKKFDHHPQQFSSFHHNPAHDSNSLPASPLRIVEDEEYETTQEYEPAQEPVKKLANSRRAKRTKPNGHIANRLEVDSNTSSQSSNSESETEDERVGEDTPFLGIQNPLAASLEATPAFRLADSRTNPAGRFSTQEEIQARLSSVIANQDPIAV

[7] = tested on: Neuregulin-1 EGF-like domain; test: small molecules binding NRG1 EGF domain – biochemical, small-molecule microarray, 635 nm fluorescence, primary screen (AID 1081); settings: higher = more signal;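 also: binding of the protein to compounds printed on small-molecule microarray slides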
[8] = FRG1 expression reporter modulators in myotubes – cell-based, C2C12 myotubes, firefly/Renilla luciferase, luminescence, FRG1 inhibition for FSHD, primary screen (AID 1084); settings: FRG1 promoter luciferase, higher = more signal, called active from +8 up or from −8 down
[9] = small molecules captured by biotinylated probe aFST – biochemical, small-molecule microarray, fluorescence 635/667, stem cell growth factor project, primary screen (AID 1086); settings: higher = more signal;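 also: score merges 667 nm fluorescence with signal-to-noise of each printed compound spot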
[10] = binders of probe aHhip on microarray, primary screen, stem cell growth factor project, biochemical, small-molecule microarray, fluorescence 635/667 (AID 1087); settings: higher = more signal;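 also: score merges spot fluorescence at 667nm with spot signal to noise ratio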
[11] = tested on: PRMT1 (protein arginine N-methyltransferase 1); test: small molecules binding arginine methyltransferase PRMT1 – biochemical, small-molecule microarray, 635 nm fluorescence, primary screen (AID 1088); settings: higher = more signal;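 also: binding of Prmt1 protein to compounds spotted on small-molecule microarray slides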
[12] = growth effects on S. cerevisiae YJM789 – YJM789 clinical isolate, OD600, 24 h, basal, primary screen (AID 1089); settings: higher = more signal, called active from +8 up or from −8 down;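 also: growth of clinical yeast isolate S. cerevisiae YJM 789 seeded 1000 cells per well; test concentration not given here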
[13] = S. pombe growth modifiers, basal conditions – strain 972, OD600, 24 h, no modulator, primary screen (AID 1090);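 also: basal condition with compound alone and no growth modifier present; test concentration not given here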; settings: S. pombe 972 growth, higher = more signal, called active from +8 up or from −8 down
[14] = budding yeast growth modifiers under rapamycin – strain BY4716, OD600, 96 h, primary screen (AID 1091); also: test concentration not given here; settings: S. cerevisiae BY4716 + rapamycin, higher = more signal, called active from +8 up or from −8 down
[15] = molecular target: Torsin-1A-interacting protein 2 (Homo sapiens) (UniProt Q8NFQ8); test: small molecules binding lysate-expressed LULL1 – cell lysate, human LULL1 lysate, 635/667 nm fluorescence, primary screen (AID 1092); settings: small-molecule microarray, hLULL1 lysate binding, 635 nm fluorescence; higher = more signal;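 also: probe is lysate of COS7 cells overexpressing human LULL1; score merges per-feature 667 nm fluorescence with signal-to-noise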
Sequence of Torsin-1A-interacting protein 2 (Homo sapiens) (Q8NFQ8 whole entry, looked up): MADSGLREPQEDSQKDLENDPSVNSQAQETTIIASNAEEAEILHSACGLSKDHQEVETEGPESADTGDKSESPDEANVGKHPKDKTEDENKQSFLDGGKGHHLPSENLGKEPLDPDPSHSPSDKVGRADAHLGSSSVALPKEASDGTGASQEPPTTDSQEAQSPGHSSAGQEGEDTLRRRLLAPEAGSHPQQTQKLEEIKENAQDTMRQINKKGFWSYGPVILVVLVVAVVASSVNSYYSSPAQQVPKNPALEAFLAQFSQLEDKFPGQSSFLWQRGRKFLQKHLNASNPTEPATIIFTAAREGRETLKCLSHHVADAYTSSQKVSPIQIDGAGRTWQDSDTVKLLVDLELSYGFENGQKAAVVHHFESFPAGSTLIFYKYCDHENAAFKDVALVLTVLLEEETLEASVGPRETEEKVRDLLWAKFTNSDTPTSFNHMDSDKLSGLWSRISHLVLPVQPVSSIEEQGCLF

[16] = optical density change of DRC41 E. coli – strain DRC41, OD650, 24 h, E. coli filamentation project, primary screen (AID 1093);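 also: MC1000 strain lacking acrAB efflux and sulA so SOS filamentation is blocked; test concentration not given here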; settings: E. coli DRC41 growth, higher = more signal, called active from +8 up or from −8 down
[17] = probe aLefty2 binding to arrayed compounds – biochemical, biotinylated probe, 635/667 nm fluorescence, primary screen (AID 1094); settings: small-molecule microarray, higher = more signal;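 also: score merges spot fluorescence near 667 nm with spot signal-to-noise ratio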
[18] = tested on: Noggin (protein binding on small-molecule microarray); test: small molecules binding Noggin protein – biochemical, 635/667 nm fluorescence, primary screen (AID 1095); settings: 635 nm fluorescence, higher = more signal;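 also: score merges 667 nm feature fluorescence with signal to noise over triplicate slides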
[19] = molecular target: Neurogenic locus notch homolog protein 3 (Homo sapiens) (UniProt Q9UM47); test: small molecules binding NOTCH3 protein – biochemical, 635/667 nm fluorescence, primary screen (AID 1096); settings: small-molecule microarray, 635 nm fluorescence, higher = more signal
Sequence of Neurogenic locus notch homolog protein 3 (Homo sapiens) (Q9UM47 whole entry, looked up): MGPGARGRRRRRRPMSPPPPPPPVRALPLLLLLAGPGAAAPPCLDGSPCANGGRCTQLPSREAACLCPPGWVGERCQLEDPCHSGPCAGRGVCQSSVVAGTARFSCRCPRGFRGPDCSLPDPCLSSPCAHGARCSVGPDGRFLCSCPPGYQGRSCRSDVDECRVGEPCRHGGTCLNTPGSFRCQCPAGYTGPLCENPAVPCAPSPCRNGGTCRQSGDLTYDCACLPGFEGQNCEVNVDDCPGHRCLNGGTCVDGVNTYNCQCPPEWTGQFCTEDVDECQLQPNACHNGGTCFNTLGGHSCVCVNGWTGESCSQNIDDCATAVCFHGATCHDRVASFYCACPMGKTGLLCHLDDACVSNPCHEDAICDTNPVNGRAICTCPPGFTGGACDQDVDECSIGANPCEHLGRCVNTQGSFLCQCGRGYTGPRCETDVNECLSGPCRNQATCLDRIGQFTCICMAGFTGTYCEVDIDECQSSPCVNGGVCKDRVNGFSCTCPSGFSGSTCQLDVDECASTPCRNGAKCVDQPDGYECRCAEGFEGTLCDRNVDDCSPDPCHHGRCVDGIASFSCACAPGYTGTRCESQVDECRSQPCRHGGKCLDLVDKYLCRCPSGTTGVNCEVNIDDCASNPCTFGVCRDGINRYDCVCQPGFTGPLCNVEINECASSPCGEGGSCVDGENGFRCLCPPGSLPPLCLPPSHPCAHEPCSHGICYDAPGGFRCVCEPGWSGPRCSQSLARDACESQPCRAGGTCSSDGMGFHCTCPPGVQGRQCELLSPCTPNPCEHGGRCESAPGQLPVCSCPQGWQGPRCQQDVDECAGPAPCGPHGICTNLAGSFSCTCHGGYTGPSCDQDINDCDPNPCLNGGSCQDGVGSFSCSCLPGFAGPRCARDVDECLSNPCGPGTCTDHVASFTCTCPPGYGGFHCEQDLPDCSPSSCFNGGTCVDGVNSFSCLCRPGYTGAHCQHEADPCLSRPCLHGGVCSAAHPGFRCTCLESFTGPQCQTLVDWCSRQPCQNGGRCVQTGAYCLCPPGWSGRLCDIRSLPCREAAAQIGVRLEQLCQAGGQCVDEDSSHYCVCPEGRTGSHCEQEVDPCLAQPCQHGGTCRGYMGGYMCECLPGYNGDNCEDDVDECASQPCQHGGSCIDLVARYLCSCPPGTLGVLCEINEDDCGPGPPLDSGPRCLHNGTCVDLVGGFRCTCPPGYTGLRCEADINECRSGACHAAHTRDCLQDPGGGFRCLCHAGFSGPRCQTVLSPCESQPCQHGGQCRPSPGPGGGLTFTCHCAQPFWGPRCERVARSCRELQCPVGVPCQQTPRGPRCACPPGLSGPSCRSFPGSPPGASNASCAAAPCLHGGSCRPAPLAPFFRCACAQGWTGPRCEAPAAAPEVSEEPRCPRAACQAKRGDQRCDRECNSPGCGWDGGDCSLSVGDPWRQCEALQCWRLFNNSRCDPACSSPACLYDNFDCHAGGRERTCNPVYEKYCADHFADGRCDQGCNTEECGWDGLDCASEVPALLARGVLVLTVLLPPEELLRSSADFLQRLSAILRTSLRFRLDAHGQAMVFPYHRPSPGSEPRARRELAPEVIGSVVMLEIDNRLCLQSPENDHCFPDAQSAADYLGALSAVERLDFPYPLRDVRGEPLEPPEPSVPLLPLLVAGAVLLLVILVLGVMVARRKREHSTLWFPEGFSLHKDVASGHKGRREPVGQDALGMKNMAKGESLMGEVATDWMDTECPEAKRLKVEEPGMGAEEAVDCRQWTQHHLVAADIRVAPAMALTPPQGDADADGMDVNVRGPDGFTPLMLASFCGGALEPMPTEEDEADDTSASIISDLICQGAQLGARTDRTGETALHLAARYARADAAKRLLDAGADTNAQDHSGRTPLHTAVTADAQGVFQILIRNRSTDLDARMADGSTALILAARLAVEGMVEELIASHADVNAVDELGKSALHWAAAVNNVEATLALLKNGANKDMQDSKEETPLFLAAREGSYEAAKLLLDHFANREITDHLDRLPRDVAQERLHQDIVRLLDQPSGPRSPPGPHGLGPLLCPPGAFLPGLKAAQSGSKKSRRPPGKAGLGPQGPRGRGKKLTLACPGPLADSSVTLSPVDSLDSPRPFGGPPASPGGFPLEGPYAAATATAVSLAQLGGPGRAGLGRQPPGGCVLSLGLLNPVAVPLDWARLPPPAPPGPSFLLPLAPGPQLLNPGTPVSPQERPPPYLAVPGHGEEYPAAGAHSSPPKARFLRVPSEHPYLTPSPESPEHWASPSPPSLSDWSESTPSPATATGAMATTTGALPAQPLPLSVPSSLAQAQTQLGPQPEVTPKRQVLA

[20] = probe aEGFR binding to arrayed compounds – biochemical, biotinylated probe, 635/667 nm fluorescence, primary screen (AID 1097); settings: small-molecule microarray, higher = more signal;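 also: probe is a biotinylated anti-EGFR antibody binding compounds printed on slides; score combines fluorescence near 667 nm and signal to noise of each spot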

SMILES | composite z-score [1] | composite z-score [2] | composite z-score [3] | composite z-score [4] | composite z-score [5] | composite z-score [6] | composite z-score [7] | z-score [8] | composite z-score [9] | composite z-score [10] | composite z-score [11] | z-score [12] | z-score [13] | z-score [14] | composite z-score [15] | z-score [16] | composite z-score [17] | composite z-score [18] | composite z-score [19] | composite z-score [20]
O=C1O[C@@H](c2ccccc2)[C@@H](c2ccccc2)N2[C@@H](c3ccc(O)cc3)[C@]3(C(=O)Nc4ccc(C#CC5(O)CCCCCC5)cc43)[C@@H](C(=O)N3CCN(c4ncccn4)CC3)[C@H]12 | -0.381 | 0.0262 | 0.0011 | 0.349 | 0.609 | 1.6 | 1.22 | -0.0311 (inactive) | 0.204 | -0.0994 | 1.34 | 0.979 (inactive) | 0.37 (inactive) | 0.924 (inactive) | 2.75 | 1.52 (inactive) | -0.114 | 0.864 | 0.886 | -0.0399
COC(=O)C(CC#Cc1ccc2c(c1)[C@]1(C(=O)N2)[C@H](c2ccc(O)cc2)N2[C@H](c3ccccc3)[C@H](c3ccccc3)OC(=O)[C@H]2[C@@H]1C(=O)O)C(=O)OC | -0.331 | -0.11 | -0.132 | 0.206 | 0.63 | 0.82 | 0.798 | 0.831 (inactive) | 1.25 | 0.0505 | 0.439 | 1.22 (inactive) | -0.489 (inactive) | -0.922 (inactive) | 2.96 | -1.28 (inactive) | -0.166 | 0.307 | 0.64 | -0.0152
Cc1ccc(N2C(=O)c3ccccc3[C@](C)(C(=O)NC(C)C)[C@@H]2c2ccc(CO)cc2)nc1 | 1.57 | -1.06 | -0.254 | -1.11 | -1.61 | -1.55 | 0.787 | -0.0923 (inactive) | -0.927 | 0.119 | 0.595 | -0.273 (inactive) | -1.14 (inactive) | -1.8 (inactive) | 3.07 | 1.19 (inactive) | -0.0153 | -2.13 | -0.572 | -0.36
COCCOC(=O)N1C(=O)[C@@]2(c3cc(C#CCCO)ccc31)[C@H](C(=O)N1CCc3cc(OC)c(OC)cc3C1)[C@H]1C(=O)O[C@H](c3ccccc3)[C@H](c3ccccc3)N1[C@@H]2c1ccc(OCCO)cc1 | -0.392 | 0.282 | -0.0867 | 0.501 | 0.467 | 0.007 | 1.16 | -0.561 (inactive) | 0.242 | -0.216 | 1.55 | -1.17 (inactive) | -0.581 (inactive) | 2.59 (inactive) | 2.59 | 1.26 (inactive) | -0.104 | 1.12 | 1.07 | -0.0859
CCOc1cc(C(O)C2C=CC3C(=O)NC(=O)C3N2Nc2ccccn2)ccc1O (stereo not given) | -0.373 | 0.123 | -0.0094 | 0.458 | 0.257 | 0.18 | 0.117 | -0.027 (inactive) | 0.0771 | -0.132 | -0.0438 | 0.128 (inactive) | 1.33 (inactive) | -0.0339 (inactive) | 0.394 | -0.977 (inactive) | -0.0708 | 0.195 | 0.0082 | -0.0947
CCOC(=O)C1=CC[C@@H](c2ccc(N(CC)CC)cc2)N(S(=O)(=O)c2ccc(C)cc2)[C@H]1c1ccc([N+](=O)[O-])cc1 | 0.709 | -0.346 | -0.0336 | -0.865 | -0.398 | 0.722 | 0.722 | -0.162 (inactive) | 0.0676 | -0.0237 | 0.554 | -0.673 (inactive) | 0.0534 (inactive) | 2.76 (inactive) | 2.29 | -0.532 (inactive) | 0.415 | -0.796 | 0.206 | -0.0688
CCOC(=O)C[C@H]1[C@H](OC(=O)c2ccccc2-c2ccccc2)[C@@H](NC(=O)c2ccccc2)c2cc(OCCCO)ccc2N1C(=O)Cc1ccc(OC)cc1 | -0.205 | -0.0688 | -0.0569 | 0.149 | 0.585 | -0.323 | -0.191 | 0.57 (inactive) | -0.0579 | -0.204 | -0.175 | -0.211 (inactive) | -0.0183 (inactive) | 0.452 (inactive) | 0.601 | -0.922 (inactive) | -0.0963 | -0.0496 | -0.196 | -0.108
COc1ccccc1CN1C(=O)c2ccccc2[C@@]2(Cc3ccccc3N(C3CC3)C2=O)[C@@H]1c1ccc(CO)cc1 | -0.262 | -0.804 | -0.107 | 0.0106 | -0.461 | 0.937 | -0.0422 | -0.223 (inactive) | 0.0845 | -0.164 | 0.0943 | -0.245 (inactive) | -0.384 (inactive) | -2.24 (inactive) | 0.861 | -0.134 (inactive) | -0.0699 | -0.2 | -0.473 | -0.181
CO[C@H]1O[C@H](CO)[C@@H](OC(=O)c2ccc(Br)cc2)[C@@H]2OC(=O)[C@H](Cc3cccc(Br)c3)C/C=C/C[C@@H](Cc3cccc(Br)c3)C(=O)O[C@@H]12 | 0.174 | 0.665 | 0.0376 | 1.12 | 1.43 | 1.43 | 1.06 | 0.374 (inactive) | 0.551 | 0.319 | 1.47 | -0.73 (inactive) | 0.16 (inactive) | -0.0347 (inactive) | 1.08 | -0.972 (inactive) | 0.0717 | 0.553 | 1.04 | 0.158
O=C1c2ccccc2[C@](Cc2ccccc2I)(C(=O)NCC(F)(F)F)[C@H](c2ccc(CO)cc2)N1Cc1ccccc1 | -0.213 | -0.0086 | 0.0363 | 0.15 | 1.39 | 1.12 | 1.21 | -0.508 (inactive) | 0.585 | 0.0734 | 1.55 | -0.943 (inactive) | -0.732 (inactive) | -0.666 (inactive) | 2.45 | 0.29 (inactive) | -0.0907 | 0.444 | 1.16 | -0.0679
